Measured values taken from the supplement of paper PMC12494721.
Counter-ions that a name gives are not always drawn.

Key:
Settings in all cases: incubation time: 27 h, anaerobic, 37 °C;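 for the amine columns active = adjusted P below 0.05 in both replicates with a change the same way and a mean fold change under 0.8 or over 1.25; inactive = the rest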
[1] = test system: Clostridium sporogenes DSM 1664; experiment: growth (OD595) fold change vs plate DMSO controls (fold change (ratio)); higher = more growth
Summary of the method: (§1)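 The reported measure is growth: the fold change against the median of DMSO controls on the plate. Absorbance at 595 nm from anaerobic 96-well mGAM cultures grown for 27 h at 37 °C was blank-subtracted, corrected for background with 20 µM compound solutions in water, and converted to OD with a calibration factor of 5. Fold changes above 1.5 appear as NA, and values are the mean of 2 biological replicates.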

Escherichia coli IAI1 [2] = experiment: as above
Summary of the method: as §1

[3] = test system: Klebsiella aerogenes DSM 30053; experiment: as above
Summary of the method: as §1

[4] = test system: Ruminococcus gnavus DSM 108212; experiment: as above
Summary of the method: as §1

[5] = test system: Klebsiella aerogenes DSM 30053; experiment: fold change of Histamine concentration vs plate DMSO controls (fold change (ratio)); higher = more amine produced, active = hit call of the paper (significant change in both replicates, either direction)
Summary of the method: (§2)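 Anaerobic mGAM cultures of four gut bacterial strains were grown at 37 °C for 27 h in 80 µL wells, starting at OD 0.1 before 1:1 dilution. Compounds were at 20 µM final (sweeteners 50 µM). Whole cultures were extracted with cold acetonitrile/methanol containing 0.1% formic acid and centrifuged. Amines were quantified by LC–triple-quadrupole MS (dynamic MRM) against external calibration curves and drift-corrected within batch. Each value is the fold change versus plate DMSO controls, averaged over 2 biological replicates.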

[6] = test system: Clostridium sporogenes DSM 1664; experiment: fold change of Tryptamine concentration vs plate DMSO controls (fold change (ratio)); higher = more amine produced, active = hit call of the paper (significant change in both replicates, either direction)
Summary of the method: as §2

[7] = test system: Ruminococcus gnavus DSM 108212; experiment: as above
Summary of the method: as §2

Escherichia coli IAI1 [8] = experiment: fold change of Putrescine concentration vs plate DMSO controls (fold change (ratio)); higher = more amine produced, active = hit call of the paper (significant change in both replicates, either direction)
Summary of the method: as §2

[9] = test system: Klebsiella aerogenes DSM 30053; experiment: as above
Summary of the method: as §2

Escherichia coli IAI1 [10] = experiment: fold change of Cadaverine concentration vs plate DMSO controls (fold change (ratio)); higher = more amine produced, active = hit call of the paper (significant change in both replicates, either direction)
Summary of the method: as §2

[11] = test system: Klebsiella aerogenes DSM 30053; experiment: as above
Summary of the method: as §2

[12] = test system: Ruminococcus gnavus DSM 108212; experiment: fold change of 2-Phenylethylamine concentration vs plate DMSO controls (fold change (ratio)); higher = more amine produced, active = hit call of the paper (significant change in both replicates, either direction)
Summary of the method: as §2

Compound | growth [1] | growth (Escherichia coli IAI1 [2]) | growth [3] | growth [4] | fold change of Histamine concentration [5] | fold change of Tryptamine concentration [6] | fold change of Tryptamine concentration [7] | fold change of Putrescine concentration (Escherichia coli IAI1 [8]) | fold change of Putrescine concentration [9] | fold change of Cadaverine concentration (Escherichia coli IAI1 [10]) | fold change of Cadaverine concentration [11] | fold change of 2-Phenylethylamine concentration [12]
CC[C@H](C)C(=O)O[C@H]1CCC=C2C=C[C@H](C)[C@H](CC[C@@H]3C[C@@H](O)CC(=O)O3)[C@H]21 [Mevastatin] (20 µM) | 1.15 | 1 | 1.01 | 1.02 | 0.995 (inactive) | 0.988 (inactive) | 1.02 (inactive) | 0.998 (inactive) | 1 (inactive) | 1.07 (inactive) | 0.998 (inactive) | 1.04 (inactive)
COc1ccc2c3c1O[C@H]1C[C@@H](O)C=C[C@@]31CCN(C)C2 [Galanthamine hydrobromide] (20 µM) | 0.93 | 1.06 | 1.04 | 0.846 | 1.01 (inactive) | 1.01 (inactive) | 1.01 (inactive) | 1.03 (inactive) | 1 (inactive) | 0.979 (inactive) | 0.999 (inactive) | 1 (inactive)
Cn1cnc2c1c(=O)[nH]c(=O)n2C [Theobromine] (20 µM) | 1.19 | 1 | 1.04 | 1.11 | 0.986 (inactive) | 1.11 (inactive) | 1.05 (inactive) | 0.998 (inactive) | 0.991 (inactive) | 0.982 (inactive) | 1 (inactive) | 1.04 (inactive)
C[n+]1ccccc1/C=N/O [Pralidoxime chloride] (20 µM) | 1.19 | 0.995 | 1.01 | 1.05 | 1.13 (inactive) | 1.02 (inactive) | 1.01 (inactive) | 0.968 (inactive) | 1.04 (inactive) | 1.02 (inactive) | 0.991 (inactive) | 1.01 (inactive)
Oc1ccc(OCc2ccccc2)cc1 [Monobenzone] (20 µM) | 1.21 | 0.897 | 1.11 | 1.03 | 0.974 (inactive) | 1.02 (inactive) | 0.872 (inactive) | 0.884 (inactive) | 1.01 (inactive) | 0.978 (inactive) | 0.996 (inactive) | 0.828 (inactive)
COC1=CC(=O)C[C@@H](C)[C@]12Oc1c(Cl)c(OC)cc(OC)c1C2=O [Griseofulvin] (20 µM) | 0.993 | 1.02 | 0.922 | 0.915 | 1.02 (inactive) | 1.03 (inactive) | 0.993 (inactive) | 1.01 (inactive) | 0.989 (inactive) | 1.03 (inactive) | 0.999 (inactive) | 0.98 (inactive)
CCCCNc1ccc(C(=O)OCCN(C)C)cc1 [Tetracaine hydrochloride] (20 µM) | 1.06 | 1.02 | 0.968 | 0.907 | 1.08 (inactive) | 1.04 (inactive) | 1.07 (inactive) | 0.956 (inactive) | 1.04 (inactive) | 0.983 (inactive) | 0.991 (inactive) | 1.05 (inactive)
C[C@@H](O)[C@H]1C(=O)N2C(C(=O)O)=C(S[C@@H]3CN[C@H](CNS(N)(=O)=O)C3)[C@H](C)[C@H]12 [Doripenem monohydrate] (20 µM) | 0 | 0.00243 | 0.281 | 0.0314 | 0.193 (active) | 0.0168 (active) | 0.0858 (active) | 0.954 (inactive) | 0.467 (active) | 2.1 (active) | 1.08 (inactive) | 0.0567 (active)
CC(C)NC[C@H](O)COc1ccc(CC(N)=O)cc1 [(S,-) Atenolol] (20 µM) | 0 | 0.913 | 1.01 | 0.825 | 1.04 (inactive) | 0.0316 (active) | 0.944 (inactive) | 0.847 (inactive) | 1.03 (inactive) | 0.954 (inactive) | 1.02 (inactive) | 0.909 (inactive)
CN1CC(=O)N2[C@H](c3ccc4c(c3)OCO4)c3[nH]c4ccccc4c3C[C@@H]2C1=O [Tadalafil] (20 µM) | 1 | 1.02 | 0.993 | 0.916 | 1.07 (inactive) | 1.07 (inactive) | 0.925 (inactive) | 0.957 (inactive) | 1.01 (inactive) | 1.03 (inactive) | 0.971 (inactive) | 0.911 (inactive)
